Assay outcomes from PubChem BioAssay.
Epigenetic reg: regulators of epigenetic silencing causing reporter derepression in mouse cells; murine LDR cells, GFP reporter derepression, 30 h; Potency, µM (top dose mostly 53.9 µM), hits mostly activators; actives 0.2% (n = 280,000); further: nearly all actives have a fitted effect of over 60% in size
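Murine LDR cells bearing a silenced CMV-driven GFP reporter were exposed to compound for 30 h at 37 C. After PBS washes, GFP-positive cells (20-120 um objects) counted by laser-scanning microplate cytometry.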
Nrf2 inh: blocks Nrf2 signaling. A549 ARE-Fluc reporter, luciferase luminescence, 18-24 h. Potency, µM (series often up to 46 µM), actives largely listed as inhibitors. actives 2.1% (n = 360,000). AID 504444; further: nearly all actives have a fitted effect of over 60% in size
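Concentration-response testing used A549 ARE_Fluc cells at 5000 cells/well. Following an 18-24 h compound incubation, viability was read by fluorescence (Ex 405/Em 525) and luciferase output by luminescence.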
A549 tox: counter-screen for Nrf2 inhibitors: cytotoxicity in A549 cells; AID 504648; Potency, µM (doses to about 46 µM), most hits filed as inhibitors; actives 0.16% (n = 390,000); A549 ARE-Fluc cells, CellTiter-Fluor viability, 18-24 h
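Cytotoxicity counterscreen: CellTiter-Fluor fluorescence was measured in A549 ARE_Fluc cells after 18-24 h of compound exposure in a concentration series. The subsequent BugLite luminescent read reports ARE-luciferase activity.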
Nrf2 activator: Nrf2 pathway activation; AREc32 ARE-luciferase reporter (MCF7-derived line), luminescence, 24 h; Potency, µM (highest dose often 46.1 µM), hits mostly activators; actives 0.31% (n = 410,000); AID 624171; further: nearly all actives have a fitted effect of over 65% in size
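Luminescent ARE reporter assay in AREc32_Fluc cells: overnight plating at 37 deg C, 24 hr compound incubation, Steady-Glo added, 30 min RT before reading.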
PINK1 modulator: modulators of PINK1 expression | PINK1 immunofluorescence, high-content cytometry, 24 h | actives 0.2% (n = 410,000) | Potency, µM (series often up to 76.6 µM), most hits filed as activators; active means well fitted activation curve with a large enough effect; inconclusive means small, poorly fitted or top-dose-only effect; cell line not stated here; further: nearly all actives have a fitted effect of over 65% in size
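PINK1 protein, normally rapidly degraded, was detected by immunofluorescence after 24 hour compound treatment of a stable cell line. Titration data (5 concentrations) came from laser-scanning cytometry, with CCCP-treated wells as controls.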
Each line names hits and unclear results; the compound was inactive in the other large screens. In the library only some 2.4% were active in any assay of this set; here they are far more common. Unless noted, the call rests on the fitted dose curve; in most records, active means well fitted curve in the direction sought with a large enough effect; inconclusive means small, poorly fitted or top-dose-only effect, or another doubt; inactive means no such curve, though single readings can be large; an effect the other way counts as inactive or inconclusive.

O=C1/C(=C/c2ccc3c(c2)OCO3)SC(=S)N1CCC(=O)N(CCO)c1ccccc1	none (no result: Epigenetic reg, Nrf2 inh, A549 tox)
O=C(Nc1ccccn1)c1ccc(C(=O)Nc2ccccn2)cc1	none (no result: Epigenetic reg)
O=C(NCCO)c1cn(C2CCN(Cc3c(F)cccc3Cl)CC2)nn1	none (no result: Epigenetic reg, Nrf2 inh, A549 tox, Nrf2 activator)
COc1ccccc1CNC(=O)c1cnn(-c2nccc(-c3cccs3)n2)c1C	none (no result: Epigenetic reg, Nrf2 inh, A549 tox, Nrf2 activator)
O=C(/C=C/c1ccccc1)NC(=S)Nc1ccc(CN2CCOCC2)cc1	Nrf2 activator inconclusive
CCCC(c1nnnn1CS(=O)(=O)c1ccc(C)cc1)N1CCN(c2ccccc2)CC1 (configuration not stated)	none
c1ccc2[nH]c3cc4ncnc4cc3nc2c1	Nrf2 inh 5.8µM, A549 tox inconclusive
COC(=O)c1ccc(NC(=O)CSc2nc(=O)[nH]c3c2CCCC3)cc1	none (no result: Nrf2 inh)
C=CCn1c(SCC(=O)Nc2sccc2C(N)=O)nc2ccccc2c1=O	Nrf2 inh 26µM
C=CS(=O)(=O)c1ccc(Oc2ccc(S(=O)(=O)C=C)cc2)cc1	Nrf2 inh 18.4µM, A549 tox inconclusive
Cc1ccccc1NS(=O)(=O)c1cc(C(=O)Nc2cccc(N(C)S(C)(=O)=O)c2)ccc1C	Nrf2 inh 18.4µM, A549 tox inconclusive
COc1cccc(N2CCN(C(=O)Cn3cnc4onc(-c5ccc(F)cc5)c4c3=O)CC2)c1	Nrf2 inh 16µM
Cc1ccccc1-n1cc(CNC(=O)CN2Cc3ccccc3OC(C)C2)cn1 (configuration not stated)	none (no result: Epigenetic reg, Nrf2 inh, A549 tox, Nrf2 activator)
CCn1nc(-c2ccccc2C)nc2c(=O)n(C)c(=O)nc1-2	A549 tox 23µM (no result: Epigenetic reg, Nrf2 activator)
N#Cc1cccc(S(=O)(=O)N2CCN(c3ccnc4cc(Cl)ccc34)CC2)c1	Nrf2 inh 10µM (no result: Epigenetic reg)
COc1cc(-c2nc(C)cnc2C)cc2c1OCCN(C(=O)Cc1cc(OC)c(OC)c(OC)c1)C2	none (no result: Epigenetic reg, Nrf2 inh, A549 tox, Nrf2 activator)
C=CC[C@@](C(C)=O)(C(=O)OC)C(NC(=O)OC(C)(C)C)c1ccccc1 (some centres not stated)	none (no result: Nrf2 inh, A549 tox, Nrf2 activator, PINK1 modulator)
Cc1ccc(OCCCC(=O)Nc2ccc(Cl)c(S(=O)(=O)N3CCOCC3)c2)cc1	Nrf2 inh inconclusive (no result: Epigenetic reg)
c1ccc(Nc2nc(NCC3CCCO3)c3ccccc3n2)cc1 (configuration not stated)	Nrf2 inh 18.4µM
N=c1c2c(-c3ccccc3)c(-c3ccccc3)n(Cc3ccco3)c2ncn1Cc1ccccc1	none
Cc1cccc(NC(=O)C2CCN(S(=O)(=O)c3cccc4nsnc34)CC2)c1	Nrf2 inh inconclusive
O=C(N/N=C/C=C/c1ccco1)c1ccccc1Cl	Nrf2 activator 11µM
O=C1N/C(=C/c2cccn2-c2ccccc2)C(=O)N1Cc1ccc(F)cc1	Epigenetic reg 7.08µM, PINK1 modulator inconclusive
O=C(CNC(=O)c1ccccc1)OC(CCc1ccccc1)C(=O)Nc1cc(C(F)(F)F)ccc1Cl (configuration not stated)	none (no result: Epigenetic reg, Nrf2 activator, PINK1 modulator)
CCNC(=S)Nc1ccc(Cl)c([N+](=O)[O-])c1	Nrf2 inh 18µM, A549 tox inconclusive
CCCCn1c2c(c(=N)c3ccccc31)CCC2	none
O=C(Nc1ccncc1)c1ccc(-c2ccccc2)cc1	Nrf2 inh 2.3µM
CNC(=O)COC(=O)/C=C/c1ccco1	none
CCCN1CC=C2C(C#N)=C(N)C(C#N)(C#N)C(c3cccc(OC)c3OC)C2C1 (configuration not stated)	PINK1 modulator 10µM
CC1(C)Cc2ccccc2/C(=C/C(=O)N2CCCCCC2)N1	Nrf2 inh 26µM
CN(C)c1ccc(/C=C2\C=Nc3ccccc32)cc1	none (no result: Epigenetic reg, Nrf2 inh, A549 tox, Nrf2 activator)
CN(CC(=O)Nc1cccc(S(=O)(=O)NC2=NCCCCC2)c1)Cc1ccc(C(C)(C)C)cc1	none
COc1ccc(CN2CCOc3ccc(CN4CCC(Oc5cccnc5)CC4)cc3C2)cc1	none (no result: Epigenetic reg, Nrf2 inh, A549 tox, Nrf2 activator)
O=C(Cc1cccc2ccccc12)NO	none (no result: Epigenetic reg, Nrf2 inh, A549 tox, Nrf2 activator)
CCN1CCc2c(sc(NC(=O)Nc3ccc(Cl)c(Cl)c3)c2C(N)=O)C1	Epigenetic reg inconclusive, PINK1 modulator 14.1µM
Cn1c(SCC2CCCO2)nnc1C1CCN(Cc2ccco2)CC1 (configuration not stated)	none (no result: Epigenetic reg, Nrf2 inh, A549 tox, Nrf2 activator)
O=C(Cn1cc(S(=O)(=O)Cc2ccccc2F)c2ccccc21)Nc1ccc(F)c(Cl)c1	Nrf2 inh inconclusive, A549 tox inconclusive, PINK1 modulator 35µM
CCOC(=O)c1c(-c2ccc(C)o2)csc1NC(=O)CN1CCN(CC)CC1	none
Cc1ccccc1N(C(=O)Cc1c[nH]c2ccccc12)C(C(=O)NC1CCCCC1)c1ccco1 (configuration not stated)	none
O=C(Nc1cnn(Cc2ccc(Cl)cc2)c1)c1ccc([N+](=O)[O-])cc1	Nrf2 inh inconclusive
O=C(C[N+]1(CCO)CCOCC1)c1cccc2ccccc12	none (no result: Epigenetic reg, Nrf2 inh, A549 tox, Nrf2 activator)
O=C(Nc1ccccc1F)C(=O)Nc1cccc2ccccc12	Nrf2 inh inconclusive (no result: Epigenetic reg)
COc1cccc(C2c3c(ncn(-c4ccc(NC(C)=O)cc4)c3=N)Oc3ccc4ccccc4c32)c1 (configuration not stated)	none (no result: Epigenetic reg, Nrf2 activator, PINK1 modulator)
CN(C)c1ccc(C2CCc3ccccc3N2C(=O)c2ccccc2)cc1 (configuration not stated)	none (no result: Epigenetic reg, Nrf2 inh, A549 tox, Nrf2 activator)
